Measured values published in PubChem BioAssay (EPA / NIEHS).
Records with an inconclusive call do not appear. The source made the active and inactive calls. Rule for the calls, unless noted: active = hit-call score of the fitted dose curve at least 0.9, where 1 is the maximum; inconclusive = response in the unintended direction; inactive = score below 0.9.

How the values were obtained:
[1] = ATG_TGFb_CIS: Attagene CIS-FACTORIAL HepG2 Assay for human Transforming Growth Factor (TGF) (AID 2282967; active = hit-call score of the fitted dose curve at least 0.9, where 1 is the maximum; inactive = score below 0.9); settings: HepG2 Attagene CIS TGFb reporter, mRNA transcription; actives raise or lower the signal
Method in brief: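 Liver HepG2 line, cis-factorial reporter panel, 24 h dosing. Quantitation: RT-PCR products labeled with 6-FAM, cut with HpaI, resolved by capillary electrophoresis; DMSO-referenced bidirectional analysis.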

[2] = ATG_VDRE_CIS: Attagene CIS-FACTORIAL HepG2 Assay for human Vitamin D Receptor Element (VDRE) (AID 2282968; active = hit-call score of the fitted dose curve at least 0.9, where 1 is the maximum; inactive = score below 0.9); settings: HepG2 VDRE cis-reporter transcription, actives raise or lower the signal
Method in brief: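 Compounds were applied for 24 h to HepG2 cells transfected with promoter-regulated reporter units. Total RNA was reverse-transcribed, and reporter amplicons were fluorescently labelled and sized by capillary electrophoresis.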

[3] = target: X-box-binding protein 1 (Homo sapiens) (UniProt P17861); assay: ATG_Xbp1_CIS: Attagene CIS-FACTORIAL HepG2 Assay for human X-box Binding Protein 1 (XBP1) (AID 2282972; active = hit-call score of the fitted dose curve at least 0.9, where 1 is the maximum; inactive = score below 0.9); settings: HepG2 XBP1 cis-element reporter, Attagene multiplex; actives raise or lower the signal
Method in brief: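 Human hepatoma HepG2, cis-element reporter system, 24 h treatment; mRNA quantified by RT-PCR/CE fluorescence; fit relative to DMSO.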

[4] = ATG_M_19_TRANS: Attagene TRANS-FACTORIAL HepG2 Assay for M19 Transcription Factor (Internal Marker) (AID 2282974); settings: HepG2 Attagene TRANS-FACTORIAL M19 internal marker reporter
Method in brief: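 Multiplexed TRANS format: HepG2 liver cells bearing transient GAL4-UAS reporter units, chemical treatment 24 h, reporter transcripts quantified by RT-PCR plus capillary electrophoresis. DMSO defines baseline.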

[5] = target: Glucocorticoid receptor (Homo sapiens) (UniProt P04150); assay: ATG_GR_TRANS: Attagene TRANS-FACTORIAL HepG2 Assay for human Glucocorticoid Receptor (GR) (AID 2282978); settings: HepG2 Attagene TRANS GR reporter, mRNA transcription;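 note: activators score as hits since higher reporter transcript over DMSO is fitted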
Method in brief: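 Transiently transfected HepG2 cells express chimeric NR-GAL4 proteins acting on GAL4-UAS reporter units. Compounds are applied for 24 h. mRNA induction over DMSO is measured by capillary electrophoresis.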

[6] = target: Bile acid receptor (Homo sapiens) (UniProt Q96RI1); assay: ATG_FXR_TRANS: Attagene TRANS-FACTORIAL HepG2 Assay for Farnesoid X Receptor (FXR) (AID 2282979); settings: HepG2 Attagene TRANS FXR-GAL4 reporter transcription;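 note: hits raise reporter mRNA above DMSO so AC50 marks FXR activation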
Method in brief: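 Chimeric FXR-GAL4 activity in transiently transfected human HepG2 liver cells is scored as induction of reporter mRNA after 24 h of dosing. Detection uses RT-PCR with fluorescent labelling and capillary electrophoresis, with DMSO serving as baseline.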

[7] = target: Oxysterols receptor LXR-beta (Homo sapiens) (UniProt P55055); assay: ATG_LXRb_TRANS: Attagene TRANS-FACTORIAL HepG2 Assay for human Liver X Receptor beta (LXRb) (AID 2282981); settings: HepG2 Attagene TRANS GAL4-LXRb reporter, mRNA
Method in brief: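 Multiplexed reporter assay, HepG2, 24 h dosing. Fluorescence of labelled RT-PCR products after capillary electrophoresis gives transcript level; positive fitting direction relative to DMSO.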

[8] = ATG_GAL4_TRANS: Attagene TRANS-FACTORIAL HepG2 Assay for GAL4 (Internal Marker) (AID 2282976); settings: HepG2 Attagene TRANS GAL4 internal marker reporter
Method in brief: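 Fluorescence from capillary electrophoresis of labelled RT-PCR products quantifies reporter mRNA induction after 24 h dosing of HepG2 cells carrying transfected GAL4-UAS reporter transcription units. Vehicle DMSO serves as baseline.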

[9] = target: Estrogen receptor (Homo sapiens) (UniProt P03372); assay: ATG_ERa_TRANS: Attagene TRANS-FACTORIAL HepG2 Assay for human Estrogen Receptor alpha (ERa) (AID 2282970); settings: HepG2 Attagene TRANS ERa GAL4 reporter, mRNA
Method in brief: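 Transfected HepG2 cells carrying GAL4-UAS-driven reporter units were dosed for 24 hours. Total RNA was reverse-transcribed, reporter sequences PCR-amplified, FAM-labelled, HpaI-digested and resolved by capillary electrophoresis. Increases over DMSO control defined activity.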

[10] = target: Nuclear receptor subfamily 1 group I member 3 (Homo sapiens) (UniProt Q14994); assay: ATG_CAR_TRANS: Attagene TRANS-FACTORIAL HepG2 Assay for human Constitutive Androstane Receptor (CAR) (AID 2282969); settings: HepG2 Attagene TRANS-FACTORIAL CAR reporter;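 note: activators raise reporter mRNA above DMSO so AC50 marks induction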
Method in brief: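 Transiently transfected HepG2, multiplex TRANS reporters (CAR-Gal4 chimera driving GAL4-UAS reporter). 24 h dosing. Readout: reporter transcript by RT-PCR + capillary electrophoresis, fluorescence intensity; positive direction vs DMSO.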

Measured: AC50

Chain of Glucocorticoid receptor (Homo sapiens) (P04150 whole entry, looked up, the tested form may be a part): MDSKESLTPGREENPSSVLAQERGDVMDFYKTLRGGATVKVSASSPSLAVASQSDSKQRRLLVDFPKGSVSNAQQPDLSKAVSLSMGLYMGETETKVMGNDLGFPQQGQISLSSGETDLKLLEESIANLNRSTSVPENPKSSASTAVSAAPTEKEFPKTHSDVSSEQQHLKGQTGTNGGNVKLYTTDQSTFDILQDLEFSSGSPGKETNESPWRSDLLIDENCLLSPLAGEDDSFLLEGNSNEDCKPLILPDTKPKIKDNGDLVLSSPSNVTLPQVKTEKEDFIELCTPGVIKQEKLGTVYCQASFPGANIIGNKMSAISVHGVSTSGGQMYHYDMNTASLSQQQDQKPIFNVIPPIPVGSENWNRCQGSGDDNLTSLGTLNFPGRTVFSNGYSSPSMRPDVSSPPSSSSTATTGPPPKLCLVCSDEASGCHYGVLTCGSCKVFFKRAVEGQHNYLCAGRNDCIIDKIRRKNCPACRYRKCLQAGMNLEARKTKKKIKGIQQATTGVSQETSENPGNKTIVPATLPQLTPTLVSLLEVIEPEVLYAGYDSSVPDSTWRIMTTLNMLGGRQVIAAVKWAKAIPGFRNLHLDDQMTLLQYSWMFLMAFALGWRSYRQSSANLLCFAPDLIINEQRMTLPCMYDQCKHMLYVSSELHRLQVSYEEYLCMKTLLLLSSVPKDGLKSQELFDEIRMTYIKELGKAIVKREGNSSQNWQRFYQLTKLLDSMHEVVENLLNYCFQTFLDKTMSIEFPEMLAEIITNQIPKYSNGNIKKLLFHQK
Chain of Nuclear receptor subfamily 1 group I member 3 (Homo sapiens) (Q14994 whole entry, looked up, the tested form may be a part): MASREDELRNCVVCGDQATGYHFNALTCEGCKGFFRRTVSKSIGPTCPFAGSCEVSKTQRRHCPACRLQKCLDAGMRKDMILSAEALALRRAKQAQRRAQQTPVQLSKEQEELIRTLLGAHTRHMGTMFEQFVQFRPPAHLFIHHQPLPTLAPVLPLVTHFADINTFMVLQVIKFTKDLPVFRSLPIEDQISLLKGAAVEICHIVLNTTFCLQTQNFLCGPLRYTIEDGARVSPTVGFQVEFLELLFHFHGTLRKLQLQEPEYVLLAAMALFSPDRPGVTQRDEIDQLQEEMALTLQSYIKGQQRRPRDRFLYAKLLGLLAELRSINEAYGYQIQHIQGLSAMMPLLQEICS
Chain of Estrogen receptor (Homo sapiens) (P03372 whole entry, looked up, the tested form may be a part): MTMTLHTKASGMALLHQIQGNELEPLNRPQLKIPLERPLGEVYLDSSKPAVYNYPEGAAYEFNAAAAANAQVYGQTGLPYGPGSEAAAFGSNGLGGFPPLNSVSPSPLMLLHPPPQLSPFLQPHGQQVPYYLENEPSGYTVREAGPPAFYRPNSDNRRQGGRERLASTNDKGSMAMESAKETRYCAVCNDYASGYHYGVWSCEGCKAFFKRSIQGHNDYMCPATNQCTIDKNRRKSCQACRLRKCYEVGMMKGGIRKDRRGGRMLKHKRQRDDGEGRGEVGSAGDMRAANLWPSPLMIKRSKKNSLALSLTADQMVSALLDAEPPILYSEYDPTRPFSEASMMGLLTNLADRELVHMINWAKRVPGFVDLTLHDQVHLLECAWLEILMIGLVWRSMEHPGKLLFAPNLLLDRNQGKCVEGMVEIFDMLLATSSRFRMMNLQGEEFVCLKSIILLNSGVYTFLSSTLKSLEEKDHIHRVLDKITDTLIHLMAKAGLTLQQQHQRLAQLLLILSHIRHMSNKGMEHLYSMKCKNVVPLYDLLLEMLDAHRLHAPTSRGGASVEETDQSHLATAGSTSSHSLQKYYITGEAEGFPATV
Chain of Oxysterols receptor LXR-beta (Homo sapiens) (P55055 whole entry, looked up, the tested form may be a part): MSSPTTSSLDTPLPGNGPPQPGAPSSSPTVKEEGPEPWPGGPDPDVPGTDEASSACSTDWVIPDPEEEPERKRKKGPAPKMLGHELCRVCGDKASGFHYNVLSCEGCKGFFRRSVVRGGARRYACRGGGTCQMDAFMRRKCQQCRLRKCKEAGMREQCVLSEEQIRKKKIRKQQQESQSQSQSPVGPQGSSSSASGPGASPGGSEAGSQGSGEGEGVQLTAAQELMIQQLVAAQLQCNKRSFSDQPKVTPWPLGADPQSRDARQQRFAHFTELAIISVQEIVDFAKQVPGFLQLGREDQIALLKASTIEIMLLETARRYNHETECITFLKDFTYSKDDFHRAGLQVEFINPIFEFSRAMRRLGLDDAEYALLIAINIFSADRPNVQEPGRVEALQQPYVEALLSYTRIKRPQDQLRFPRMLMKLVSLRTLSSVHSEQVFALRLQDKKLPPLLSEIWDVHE
Chain of Bile acid receptor (Homo sapiens) (Q96RI1 whole entry, looked up, the tested form may be a part): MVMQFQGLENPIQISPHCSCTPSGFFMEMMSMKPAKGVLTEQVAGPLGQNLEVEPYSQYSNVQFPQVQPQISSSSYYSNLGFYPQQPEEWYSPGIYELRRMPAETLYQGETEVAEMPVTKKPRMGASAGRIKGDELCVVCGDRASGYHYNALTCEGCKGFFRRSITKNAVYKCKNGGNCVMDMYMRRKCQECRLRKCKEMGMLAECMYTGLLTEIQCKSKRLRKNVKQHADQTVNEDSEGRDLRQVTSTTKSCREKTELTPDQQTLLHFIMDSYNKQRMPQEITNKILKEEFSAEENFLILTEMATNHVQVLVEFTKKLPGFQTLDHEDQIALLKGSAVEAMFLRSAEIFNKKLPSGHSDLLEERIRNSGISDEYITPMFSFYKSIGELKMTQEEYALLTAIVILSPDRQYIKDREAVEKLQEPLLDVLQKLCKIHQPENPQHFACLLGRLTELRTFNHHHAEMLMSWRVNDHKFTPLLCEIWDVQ
Chain of X-box-binding protein 1 (Homo sapiens) (P17861 whole entry, looked up): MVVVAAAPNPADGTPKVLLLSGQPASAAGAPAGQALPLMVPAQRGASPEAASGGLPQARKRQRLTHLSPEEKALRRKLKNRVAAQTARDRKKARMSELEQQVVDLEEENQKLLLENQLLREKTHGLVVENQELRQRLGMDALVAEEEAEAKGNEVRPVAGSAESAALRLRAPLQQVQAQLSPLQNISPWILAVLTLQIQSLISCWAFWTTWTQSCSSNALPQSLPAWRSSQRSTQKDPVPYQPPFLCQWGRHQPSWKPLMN

CC(C)=CCC/C(C)=C\CO
not listed: [8] | [9] | [10]
inactive: all other assays above

C1N2CN3CN1CN(C2)C3
inactive: [1] | [2] | [3] | [4] | [8] | [7]

COc1ccc2sc(C(=O)Nc3nnn[nH]3)c(OC(C)C)c2c1
inactive: [1] | [8] | [5] | [6]
active: [2] 157 µM | [9] 59.3 µM

NC(=O)NO
inactive: [1] | [2] | [3] | [8] | [5]

COC(=O)c1c(Cl)c(Cl)c(C(=O)OC)c(Cl)c1Cl
inactive: [1] | [2] | [9] | [4] | [8] | [6]

CC[C@H]1CC[C@H](NCc2cc3c(cc2OC)[C@H]2C[C@H]2C(=O)N3C)[C@H](c2ccccc2)N1
inactive: [1] | [9] | [5] | [7]
active: [2] 33.2 µM | [3] 96.6 µM

O=c1[nH]c2ccc(S(=O)CCN3CCC(Cc4ccc(F)cc4)CC3)cc2o1 (stereo not given)
active: [2] 55.1 µM
inactive: [1] | [9] | [8] | [5] | [7]

COc1ccc(/C=C/S(=O)(=O)NC(=O)c2ccc(C)cc2Cl)cc1
inactive: [1] | [2] | [3] | [4] | [5] | [7]

CC(O)CN(CCN(CC(C)O)CC(C)O)CC(C)O (stereo not given)
inactive: [1] | [2] | [3] | [4] | [5]

O=P(OC(CCl)CCl)(OC(CCl)CCl)OC(CCl)CCl
active: [2] 3.53 µM
inactive: [1] | [9] | [8]

O=C1OC(=O)C2C3C=CC(C3)C12 (stereo not given)
inactive: [1] | [2] | [3] | [4]

CCC(C)(C)C(=O)O[C@H]1C[C@@H](C)C=C2C=C[C@H](C)[C@H](CC[C@@H]3C[C@@H](O)CC(=O)O3)[C@H]21
inactive: [1] | [2] | [9] | [4] | [8] | [5]

Cn1c(=O)cc(Oc2ccc(F)cc2F)c2cnc(NCC(C)(C)O)nc21
not listed: [3] | [8] | [10]
inactive: all other assays above

CCCCCCCCO
inactive: [1] | [2] | [9] | [4] | [8] | [5]

CC(C)CC(C)(O)C#CC(C)(O)CC(C)C (stereo not given)
inactive: [1] | [2] | [3] | [4] | [5]

CC(C)c1cccc(C(C)C)c1N1C(=O)c2ccc(O)cc2C1=O
inactive: [1] | [4] | [5] | [7]
active: [2] 33.9 µM | [3] 100 µM | [6] 19.8 µM

CCn1nc(Cc2ccccc2)cc1C1CCN(C[C@H]2C[C@H](N(C)[C@@H](C(=O)O)C(C)C)C[C@@H]2c2cccc(F)c2)CC1
inactive: [1] | [2] | [9] | [4] | [8]

CC(C)CCCCCCOC(=O)c1ccc(C(=O)OCCCCCCC(C)C)c(C(=O)OCCCCCCC(C)C)c1
inactive: [1] | [2] | [3] | [8]

CCCCCCCCCCCCCCCO
inactive: [1] | [2] | [3] | [6]

CCCN(C1CCN(C(=O)C2CCNCC2)CC1)[C@@H]1CCc2ccc(OC)cc2C1
inactive: [1] | [2] | [4] | [5] | [7]

COCCOc1cc2cc(C(=O)NC3CCN(C(C)C)CC3)n(CC(=O)Nc3ccc(Cl)cn3)c2cn1
inactive: [1] | [5] | [6]
active: [2] 124 µM | [3] 100 µM

CC(C)=CCC/C(C)=C/CO
inactive: [1] | [2] | [5]

Cn1cnc([N+](=O)[O-])c1Sc1ncnc2nc[nH]c12
active: [9] 46.1 µM
inactive: [1] | [10] | [5] | [7]

CC(=O)OCCC(C)C
inactive: [1] | [3] | [8] | [7]

O=C(CCCCCCCCc1cccnc1)N1CCC(C=C(c2ccccc2)c2ccccc2)CC1
active: [2] 1.85 µM | [3] 3.5 µM | [5] 100 µM
inactive: [1]

O=C1CCCCCN1
inactive: [1] | [2] | [6] | [7]

Oc1ccc2c(c1)-c1ccccc1C2
active: [2] 28.8 µM | [3] 57.7 µM
inactive: [1] | [8] | [5] | [6]

CCN(C(=O)c1cc(C)cc(OC[C@H](C)Nc2ccncc2)c1)C(C)C
inactive: [1] | [10] | [3]

Fc1ccccc1[C@@H](F)COC1CCC(Nc2ncnc3[nH]ncc23)CC1 (stereo not given in full)
inactive: [1] | [4]
active: [2] 26 µM | [6] 25.6 µM

CCOC(=O)c1ccc(C2CCC(NC[C@H](O)COc3ccc(O)c(NS(C)(=O)=O)c3)CC2)cc1 (stereo not given in full)
inactive: [1] | [4] | [5]
active: [2] 48.5 µM | [6] 33 µM

O=C1CCC(N2C(=O)c3ccccc3C2=O)C(=O)N1 (stereo not given)
inactive: [1] | [8] | [5]

CC[C@H]1OC(=O)[C@H](C)[C@@H](O[C@H]2C[C@@](C)(OC)[C@@H](O)[C@H](C)O2)[C@H](C)[C@@H](O[C@@H]2O[C@H](C)C[C@H](N(C)C)[C@H]2O)[C@](C)(O)C[C@@H](C)C(=O)[C@H](C)[C@@H](O)[C@]1(C)O
inactive: [1] | [2] | [3] | [7]

COC(=O)CC(=O)OC
inactive: [1] | [2] | [3] | [5]

CN(C)c1ccc(Cc2ccc(N(C)C)cc2)cc1
active: [1] 130 µM | [2] 25.8 µM
inactive: [3] | [6] | [7]

CC(C)=CCCC(C)CCO (stereo not given)
inactive: [1] | [4]
active: [9] 34 µM

CC1=CC(=O)CC(C)(C)C1
inactive: [1] | [2] | [4] | [5]

CC1(C)C(=O)N(Br)C(=O)N1Br
inactive: [1] | [2] | [6]

Nc1ccc(Nc2ccccc2)cc1
inactive: [1] | [4] | [7]
active: [9] 24.5 µM

COCCOCCOCCOC
inactive: [1] | [2] | [4] | [8] | [5]

CNS(=O)(=O)c1cc(C(=O)N2CCC(CCN3C4CCC3CC(n3c(C)nc5ccccc53)C4)(c3cccc(F)c3)CC2)c(Cl)cc1F (stereo not given)
active: [2] 5.14 µM
inactive: [1] | [4] | [8]

CC(=O)OC[C@H]1O[C@@](COC(C)=O)(O[C@H]2O[C@H](COC(C)=O)[C@@H](OC(C)=O)[C@H](OC(C)=O)[C@H]2OC(C)=O)[C@@H](OC(C)=O)[C@@H]1OC(C)=O
inactive: [1] | [2] | [3] | [8] | [7]

CCCCCCc1ccc(O)cc1O
active: [2] 38.7 µM | [3] 55.3 µM
inactive: [1] | [5]

Cn1c(=O)c2c(ncn2C)n(C)c1=O
inactive: [1] | [10] | [4]

O=C(O)c1cccc(N(Cc2cccnc2)c2ccc(OC(F)F)c(OC(F)F)c2)c1
inactive: [1] | [2] | [8]

CCOCCO
inactive: [1] | [2] | [5]

CCCCC(CC)COC(=O)c1ccc(C(=O)OCC(CC)CCCC)cc1 (stereo not given)
inactive: [1] | [3] | [8] | [6]

O=C(NS(=O)(=O)/C=C/c1ccccc1)c1ccc(F)cc1Cl
inactive: [1] | [10] | [9] | [3] | [4]

Cc1[nH]cnc1C[C@H]1CCc2c(C)c3ccccc3n2C1=O
inactive: [1] | [5] | [6] | [7]
active: [2] 29.7 µM | [3] 20.4 µM
